Peg3 prom inh-1: Peg3 promoter-driven luciferase inhibitors, primary screen, cell-based, HeLa, luciferase luminescence; inhibition, % at 20 µM; AID 588405, 2011; hit rate 1.7% among 360,000; HeLa PEG-Prom luciferase reporter, overnight;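 active = inhibition of at least 50% at 20 µM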
LMP1 NFkB inh: EBV LMP1-driven NF-kappaB luciferase reporter inhibitors, primary screen, cell-based, luminescence, single point | LMP1-induced NF-kappaB luciferase reporter cells | inhibition, % at 12.5 µM | hit rate 0.69% among 350,000; in the data active = inhibition above about 41%;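 note: 0% = neutral control wells and 100% = reference inhibitor control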
KKLEB cytotox: cytotoxicity in KKLEB CF airway cells, primary screen, cytotoxicity control for CF NF-kB inhibitor project, cell-based, uHTS, fluorescence assay plates | KKLEB CF airway cells viability, ATPlite luminescence, overnight; stronger effect = lower value; cells stimulated with P. aeruginosa culture filtrate | activity change (cytotoxicity), % at 5 µM | hit rate 0.36% among 360,000 | AID 602141, 2011;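 active = corrected activity change at or below -50% at 5 µM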
HIF-2a inh: HIF-2a reporter inhibitors, primary screen, luminescence, 786-0 RCC cells | hit rate 0.72% among 360,000 | 786-0 RCC cells HIF-2a reporter, luciferase luminescence, overnight | inhibition, % at 18.8 µM;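 active = inhibition of the luminescence signal of 40% or more relative to plate controls, in a single-dose primary screen at 18.75 µM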
MITF TRPM1 inh: inhibitors of MITF-dependent TRPM1 promoter reporter, primary screen, cell-based, SK-MEL-5, single point, luciferase. SK-MEL-5 TRPM1 promoter luciferase, 24 h. inhibition, % at 12.5 µM. hit rate 0.83% among 330,000. AID 488899, 2010;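 active = mean inhibition across replicates of 60% or more, whatever share of single replicates reaches that level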
CF NFkB block: inhibitors of PAF-induced NF-kB signaling, primary screen, cell-based, GFP fluorescence, uHTS; KKLEB NF-kB-GFP reporter, GFP fluorescence overnight; inhibition, % at 5 µM; hit rate 0.86% among 360,000; AID 588850, 2011;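 active = at least 50% inhibition at 5 µM, scaled per plate between neutral and stimulator controls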;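 note: PAF is a Pseudomonas aeruginosa culture filtrate used as stimulus; plate controls were PAF-stimulated DMSO wells for no effect and unstimulated DMSO wells for full effect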
Peg3 prom inh-2: Peg3 promoter reporter inhibitors, retest, confirmation, cell-based, HeLa, luciferase reporter, single concentration; shares compounds with Peg3 prom inh-1; HeLa PEG-Prom luciferase reporter, luminescence, overnight; inhibition, % at 20 µM; hit rate 84% among 1,300; AID 602417, 2012;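 active = at 20 µM dose, 40% or more inhibition averaged across four replicates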
The depositor's hits bear a star; nt = no result given. An excerpt weighted towards active compounds, which were near 3% of everything screened.

SMILES	Peg3 prom inh-1	LMP1 NFkB inh	KKLEB cytotox	HIF-2a inh	MITF TRPM1 inh	CF NFkB block	Peg3 prom inh-2
CC1(C(=O)NCc2cccc3ccccc23)CCN1C(=O)C1(c2ccccc2)CCCC1 (configuration not stated)	11	nt	-13	20	nt	13	nt
O=C(N/N=C/c1c(O)ccc2ccccc12)c1ccc(CO)nc1	55*	19	-4	22	46	-10	70*
CCS(=O)(=O)c1nnnn1-c1ccccc1S(C)(=O)=O	58*	51*	1	21	48	29	38
Cc1ccc(C(=O)CSc2nnc3ccccn23)c(C)c1	-108	-3	15	-88	-11	5	nt
O=C1NC(=S)N/C1=C/c1ccc2c(c1)OCO2	72*	1	-22	20	59	78*	nt
OCC1OC(n2cnc3c(NCCc4ccccc4)ncnc32)C(O)C1O (configuration not stated)	-40	7	-13	-89	-43	11	nt
Cc1ccc(/C=C2\SC(=S)N(CCCC(=O)NC3CCCC3)C2=O)cc1	54*	55*	8	74*	76*	14	49*
CCOc1cc(CNCCO)cc(Br)c1OCc1ccccc1Cl	106*	6	-6	8	47	13	74*
CC(=O)Nc1cccc(-c2cc(NC=O)c3ncc(-c4ccc(C(C)=O)cc4)n3c2)c1	54*	nt	-34	-5	nt	28	56*
Cc1n[nH]c(C)c1CCc1nc2c3ccccc3nc(SCC(=O)Nc3ccccc3F)n2n1	20	1	-10	18	42	13	nt
Cc1ccc(C(=O)OCC(=O)NCc2ccc(Cl)cc2)s1	4	2	5	7	nt	10	nt
CC(C)n1c(=O)c2ccccc2n1Cc1cn(-c2ccccc2)nn1	8	nt	-4	2	nt	-22	nt
NC(=O)C1CCN(C(=O)c2ccc(Cl)c(NC(=O)c3cccs3)c2)CC1	3	1	-7	4	nt	16	nt
OC(CNC1CCCC1)COc1ccc(-c2ccccc2)cc1 (configuration not stated)	-4	0	-5	-25	-1	25	nt
Oc1[nH]c2c(Cl)cc(Cl)cc2c1N=NC(=S)NCC1CCCO1 (configuration not stated)	97*	33	18	23	34	-42	38
COc1cc(OC)cc(-n2nnnc2SCC(=O)N2CCCC2)c1	21	7	1	-10	4	-11	nt
CCCCCCN1C=CC(=C2C(=O)c3ccccc3C2=O)C=C1	58*	53*	-58*	39	80*	-20	43*
COc1ccc(/C=N/Nc2nncc3ccccc23)cc1	56*	-4	-40	25	5	-44	46*
CCC(C)NC(=O)c1c(N)n(/N=C/c2cccnc2)c2nc3ccccc3nc12 (configuration not stated)	50*	-3	-6	-44	-7	-2	15
CC1=NN(c2cccc(C(=O)O)c2)C(=O)/C1=C\C=C/c1ccccc1	78*	nt	-15	59*	nt	64*	52*
COc1ccc(CCNc2ccc(C(CC(N)=O)NC(=O)c3ccc(Br)cc3)cc2[N+](=O)[O-])cc1 (configuration not stated)	69*	6	-19	20	2	6	19
COc1ccc(C(NC(C)=O)c2ccc3cccnc3c2O)c(OC)c1 (configuration not stated)	61*	59*	0	14	63*	10	65*
COc1cc(NC(=O)CN2CC(c3ccccc3)CC2=O)cc(OC)c1 (configuration not stated)	10	-4	-5	7	nt	5	nt
COc1ccc(S(=O)(=O)NC(=O)C2(C)CCN2C(=O)Cc2ccccc2Cl)cc1 (configuration not stated)	1	nt	-8	14	nt	-5	nt
Cc1cc(C(=O)OCC(=O)c2ccc(Cl)c([N+](=O)[O-])c2)c2cccc(C)c2n1	11	-2	4	-1	1	-9	nt
SMILES	Peg3 prom inh-1	LMP1 NFkB inh	KKLEB cytotox	HIF-2a inh	MITF TRPM1 inh	CF NFkB block	Peg3 prom inh-2
C/C(=N\NC(=O)c1nnn(-c2nonc2N)c1CN1CCc2ccccc21)c1ccccc1O	55*	17	-28	8	30	28	66*
COc1ccc(C(=O)Oc2ccc(F)cc2C(=O)/C=C/c2ccc(OC)c(OC)c2)cc1	19	2	-15	4	6	12	nt
CCc1nc2c(OCc3ccc(C#N)cc3)cccn2c1N(C)C(=O)c1cccs1	10	nt	9	5	nt	-3	nt
Cc1ccc2nc(Cl)c(C3CC(c4ccco4)=NN3S(C)(=O)=O)cc2c1 (configuration not stated)	-29	-7	1	-77	-2	0	nt
CNc1ccc(/C=C(\C#N)c2ccccn2)cc1[N+](=O)[O-]	-187	-22	-10	-328	-78	-18	nt
NC(=O)CC(NC(=O)Cc1cccc2ccccc12)c1ccc(NC2CCCCC2)c([N+](=O)[O-])c1 (configuration not stated)	78*	5	-22	-11	-1	11	14
CC(C)(CNC(=O)c1cccc(S(=O)(=O)N2CCCCC2)c1)N1CCOCC1	12	-7	3	29	nt	-38	nt
N/C(=N\OC(=O)c1ccccc1)c1ccccn1	95*	45*	0	-44	56	-3	8
COc1cc(/C=C/c2ccc3cccc(O)c3n2)c(Br)cc1O	98*	11	-10	-141	1	-6	92*
COc1cccc(NC(=O)N(C)C[C@H]2OCc3cn(nn3)CCCC(=O)N([C@@H](C)CO)C[C@@H]2C)c1	9	0	-5	-16	nt	-13	nt
O=C(CNCCC1=CCCCC1)Nc1ccc(N2CCCCCC2)cc1	86*	-7	-11	33	2	15	99*

High-throughput results: PubChem, several laboratories
